We go through ten compounds from ChEMBL document CHEMBL4513146, “CO-ADD screening of Karazin Kharkiv National University (Ukraine) compounds”.

In general, Inhibition refers to the relative decrease from the control value, in per cent.

In assay [1] the test system is Klebsiella pneumoniae. The settings on record: Concentration 32 ug.mL-1;; ASSAY_TEST Inhibition of Bacterial Growth; detection method Absorption (OD600); MEDIA CAMHB; plate type 384well; NBS; CORNING #3640; time 18 hr.
Assay [2] has as its system Candida albicans. The settings on record: Concentration 32 ug.mL-1; ASSAY_TEST Inhibition of Fungal Growth; detection method Absorption (OD530).
Assay [3] deals with Cryptococcus neoformans. The settings on record: Concentration 32 ug.mL-1; ASSAY_TEST Inhibition of Fungal Growth; detection method Resazurin; Absorption (OD600-OD570); plate type 384well; NBS; CORNING #3640. On the technique in general: The colour change of resazurin is a common sign of viable cells or microbes.

Molecules are shown by their SMILES. Potency and affinity values are given separately.

On to `CCOc1ccc(-n2ccn3c(SCC(=O)NCc4ccccc4Cl)nnc3c2=O)cc1`, for which the Inhibition is on record as 10.62% in assay [1], 2.57% in assay [2] and -15.06% in assay [3].
On the same counts, the results for `Cc1ccc(NC(=O)CSc2nnc3c4cc(-c5ccccc5)nn4ccn23)c(C)c1` are -1.1%, 4.18% and -18.24%.
On the same counts, the results for `COc1ccc(CNC(=O)Cn2nc3c4cc(-c5ccc(C)c(C)c5)nn4ccn3c2=O)cc1` are 7.73%, 11.15% and -12.47%.
On the same counts, the results for `Cc1ccc(-c2cc3c4nnc(SCC(=O)Nc5cccc(Br)c5)n4ccn3n2)cc1` are 4.45%, 7.43% and -29.25%.
As for `Cc1cc2nn(CC(=O)NC3CCCCC3)c(=O)n2c(Nc2ccc(F)c(C)c2)n1`, the Inhibition in assay [1] is listed as 19.39%; in assay [2] it was 3.39%; in assay [3] it was -7.59%.
As for `COc1ccc2[nH]cc(C(=O)CSc3nnc4c(=O)n(-c5ccc(C)c(C)c5)ccn34)c2c1`, the Inhibition is on record as 2.12% in assay [1], 0.06% in assay [2] and -6.08% in assay [3].
With `Cc1cc(C)cc(NC(=O)Cn2nc3ccc(SCc4ccc(Cl)cc4)nn3c2=O)c1`, the values for the Inhibition in assay [1], in assay [2] and in assay [3] were -2.52%, 46.75% and -25.54%, respectively.
For the compound `O=c1c2nnc(-c3cccc([N+](=O)[O-])c3)n2ccn1-c1ccc(F)cc1`, the Inhibition is given as 11.79% in assay [1], 5.6% in assay [2] and -10.38% in assay [3].
On the same counts, the results for `O=C(Cn1nc2c(Sc3cccc(F)c3)nccn2c1=O)Nc1cccc(C(F)(F)F)c1` are 14.77%, -0.63% and -9.77%.
The like results for `COc1ccccc1Cn1c(=O)c2sccc2n2c(=O)n(Cc3cccc(Br)c3)nc12` were, in that order, 0.7%, -0.62% and -14.71%.
